HT1080 IDH1KD tx = qHTS for induction of synthetic lethality in tumor cells producing 2HG: qHTS for the HT-1080-IDH1KD cell line | HT-1080 IDH1 knockdown viability, ATP luminescence, 48 h | Potency, µM (series often up to 46.1 µM), for the others: at the highest dose activity, negative = toxicity, most hits filed as cytotoxic | hit rate 2% among 360,000 | AID 686971, 2013;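 further: potency means the concentration at half of the fitted maximal effect; 0% = DMSO wells and -100% = cell-free medium wells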
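Luminescent ATP read-out (CellTiter-Glo, 10 min at room temperature) after 48 h compound exposure at 37 °C gave viability of IDH1-knockdown HT-1080 cells. Activity was normalised to DMSO and cell-free wells, then fitted as concentration-response curves.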
IL1B secr inh = qHTS for Inhibitors of Inflammasome Signaling: IL-1-beta AlphaLISA Primary Screen | hit rate 4.7% among 360,000 | THP-1 LPS/ATP IL-1B secretion, AlphaLISA, 16 h; hits give low values | AID 743279, 2014 | activity change, % at 57.5 µM; in the data active means activity change below about -50%; inconclusive means mostly about -30% to -49%
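Secreted IL-1B measured by AlphaLISA bead assay after 16 h compound exposure of THP-1 cells; compounds (final up to 57.5 uM) added 1 h before LPS (250 ng/mL) and ATP (1.25 mM) stimulation; lower signal means less secretion.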
TDP1 cell noCPT = qHTS for Inhibitors of human tyrosyl-DNA phosphodiesterase 1 (TDP1): qHTS in cells in absence of CPT; DT40 Tdp1-/- hTDP1 cells, no CPT, ATP luminescence, 48 h; Potency, µM (highest dose often 46.2 µM), inactives show at the top dose activity change, negative = growth inhibition, hits mostly inhibitors; hit rate 15% among 420,000; AID 686978, 2013; further: potency means the concentration at half of the fitted maximal effect; nearly all actives have a fitted effect of over 55% in size
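A cellular qHTS used chicken DT40 cells lacking endogenous Tdp1 but carrying stably transfected human TDP1. Compounds were applied without camptothecin, and cell growth kinetics were judged by ATP-dependent luminescence after ≥48 hr.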
TDP1 cell CPT = qHTS for Inhibitors of human tyrosyl-DNA phosphodiesterase 1 (TDP1): qHTS in cells in presence of CPT | chicken DT40 Tdp1-/-;hTDP1 cells + 20 nM CPT, ATP luminescence, 48 h | Potency, µM (series often up to 46.2 µM), for the others: at the highest dose activity change, negative = growth inhibition, usual class: inhibitors | hit rate 12% among 420,000 | AID 686979, 2013; further: potency means the concentration at half of the fitted maximal effect; nearly all actives have a fitted effect of over 55% in size
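Chicken DT40 Tdp1-/- cells complemented with human TDP1, 400 cells/well, exposed to compounds plus 20 nM camptothecin for at least 48 h at 37 C; viability read as ATP content by CellTiter-Glo luminescence.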
HT1080NT lethal = qHTS for induction of synthetic lethality in tumor cells producing 2HG: qHTS for the HT-1080-NT fibrosarcoma cell line | HT-1080-NT fibrosarcoma viability, CellTiter-Glo ATP luminescence, 48 h | Potency, µM (doses to about 46.1 µM), without a hit: at the highest dose activity, negative = less viability, hits mostly cytotoxic | hit rate 1.6% among 360,000 | AID 686970, 2013;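 further: NT is the 2HG producing partner of a matched IDH1 knockdown line; potency means the concentration at half of the fitted maximal effect; 0% = DMSO-treated cells and -100% = media-only wells without cells; nearly all actives have a fitted effect of over 55% in size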
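Luminescent CellTiter-Glo readout after 48 hours of compound exposure at 37 degrees C defined viability of HT-1080-NT cells. Activity was normalized to DMSO wells and cell-free media wells; concentration-response curves were fitted and assigned curve classes.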
* marks the source's active call; other numbers are inactive results. Shown are actives, neighbours in structure and some others; about 19% of the full set was active somewhere. Unless noted, the call rests on the fitted dose curve; in most records, active means well fitted curve in the direction sought with a large enough effect; inconclusive means small, poorly fitted or top-dose-only effect, or another doubt; inactive means no such curve, though single readings can be large; an effect the other way counts as inactive or inconclusive. Unless noted, on the % scale 0 is the no-effect control and ±100 the full control effect.

Results for Cc1nc2c(=O)[nH]c(=S)[nH]c2[nH]c1=O ?
HT1080 IDH1KD tx: 1.3%; IL1B secr inh: 4.4; TDP1 cell noCPT: 12.7%; TDP1 cell CPT: 4.5%; HT1080NT lethal: 0.8%

How did OCCC1CN(Cc2ccc(-c3ccco3)cc2)CCN1Cc1ccsc1 (configuration not stated) do in these assays?
HT1080 IDH1KD tx: -2.4%; IL1B secr inh: -61.2*; TDP1 cell noCPT: inconclusive; TDP1 cell CPT: inconclusive; HT1080NT lethal: -10.4%

What do the screens show for `COc1ccc(N2CCN(C(=O)c3ccc(Cl)c(S(=O)(=O)N4CCOCC4)c3)CC2)cc1`?
HT1080 IDH1KD tx: 3.8%; IL1B secr inh: -3.1; TDP1 cell noCPT: inconclusive; TDP1 cell CPT: -26.1%; HT1080NT lethal: 3.7%

How did COc1ccc(CN(Cc2ccccc2)C(=O)COC(C)=O)cc1COc1ccc(NC(C)=O)cc1 do in these assays?
HT1080 IDH1KD tx: -23.3%; TDP1 cell noCPT: inconclusive; TDP1 cell CPT: inconclusive; HT1080NT lethal: -13.6%

Results for Cc1sc(NC(=O)c2cc(-c3ccccc3)nc3ccccc23)c(C(N)=O)c1C ?
HT1080 IDH1KD tx: -14.7%; IL1B secr inh: -25.1; TDP1 cell noCPT: 18.4µM*; TDP1 cell CPT: 14.6µM*; HT1080NT lethal: -3.6%

Results for Cc1ccc(S(=O)(=O)c2nc(-c3ccco3)oc2SCc2ccc(F)cc2)cc1 ?
TDP1 cell noCPT: inconclusive; TDP1 cell CPT: 20.6µM*

What do the screens show for `Cc1ccc(S(=O)(=O)Nc2ccc(O)c(Sc3ncn[nH]3)c2)cc1`?
HT1080 IDH1KD tx: 3.7%; IL1B secr inh: 6.8; TDP1 cell noCPT: 3.2%; TDP1 cell CPT: 13.9%; HT1080NT lethal: 13.8%

How did ON=C(c1ccccc1)c1ccc2c3c(cccc13)CC2 do in these assays?
HT1080 IDH1KD tx: -13.9%; IL1B secr inh: 31.6; TDP1 cell noCPT: 18.4µM*; TDP1 cell CPT: inconclusive; HT1080NT lethal: -11.0%

What do the screens show for `O=C1CSC(=Nc2ccc(Cl)cc2)N1Cc1cccnc1`?
HT1080 IDH1KD tx: -10.1%; TDP1 cell noCPT: inconclusive; TDP1 cell CPT: -25.4%; HT1080NT lethal: -0.6%

Results for COCCn1c(C)cc(C(=O)COC(=O)Cc2n[nH]c(=O)c3ccccc23)c1C ?
HT1080 IDH1KD tx: -4.7%; IL1B secr inh: -11.4; TDP1 cell noCPT: 20.6µM*; TDP1 cell CPT: inconclusive; HT1080NT lethal: 0.7%

What do the screens show for `CCOC(=O)c1sc(Nc2ccc(F)cc2)nc1C`?
HT1080 IDH1KD tx: -2.4%; IL1B secr inh: -20.7; TDP1 cell noCPT: inconclusive; TDP1 cell CPT: inconclusive; HT1080NT lethal: -13.3%

Results for CCOc1ccccc1CNC(=O)c1ccc(NC(=O)N2CC(C)Sc3ccccc32)cc1 (configuration not stated) ?
TDP1 cell noCPT: 7.31µM*; TDP1 cell CPT: 13µM*

Results for CN1CCC(N(C)C(=O)CCc2nc3ccccc3n2-c2ccccc2)CC1 ?
HT1080 IDH1KD tx: 12.1%; IL1B secr inh: -16.6; TDP1 cell noCPT: -15.7%; TDP1 cell CPT: -6.2%; HT1080NT lethal: -2.7%

How did COc1ccc(-c2csc(N(CC3CCCO3)C(=O)c3ccc(C)cc3)n2)cc1 (configuration not stated) do in these assays?
HT1080 IDH1KD tx: inconclusive; IL1B secr inh: -19.4; TDP1 cell noCPT: 23.1µM*; TDP1 cell CPT: 25.9µM*; HT1080NT lethal: -26.3%

How did CCOC(=O)C1=CCN(S(=O)(=O)c2ccc(Br)cc2)C1c1cccc(C)c1 (configuration not stated) do in these assays?
HT1080 IDH1KD tx: inconclusive; IL1B secr inh: 6.0; TDP1 cell noCPT: 25.9µM*; TDP1 cell CPT: inconclusive; HT1080NT lethal: inconclusive

Results for Cc1[nH]n(-c2ccc(Cl)cc2)c(=O)c1N=Nc1cccnc1 ?
HT1080 IDH1KD tx: 13.9%; IL1B secr inh: 13.7; TDP1 cell noCPT: 16.4µM*; TDP1 cell CPT: 18.4µM*; HT1080NT lethal: 16.7%

Results for COc1ccc(N2C(=O)C3CCCN3C2c2ccc(F)cc2)cc1Cl (configuration not stated) ?
HT1080 IDH1KD tx: 8.8%; IL1B secr inh: 2.2; TDP1 cell noCPT: 0.5%; TDP1 cell CPT: -7.5%; HT1080NT lethal: 3.5%

Results for Cc1ccc(S(=O)(=O)CCC(=O)Nc2nccs2)cc1 ?
HT1080 IDH1KD tx: -2.1%; IL1B secr inh: 6.8; TDP1 cell noCPT: inconclusive; TDP1 cell CPT: -9.8%; HT1080NT lethal: 2.1%

Results for CSc1cccc(NC(=O)CN(C)S(=O)(=O)c2ccc3c(c2)CCCN3C(C)=O)c1 ?
TDP1 cell noCPT: 25.9µM*; TDP1 cell CPT: inconclusive

Results for CCCn1c(CN(Cc2ccccc2)Cc2ccccc2)nc2c1c(=O)n(C)c(=O)n2C ?
HT1080 IDH1KD tx: -0.6%; IL1B secr inh: -15.4; TDP1 cell noCPT: 14.6µM*; TDP1 cell CPT: 23.1µM*; HT1080NT lethal: -5.3%

What do the screens show for `O=C(NCc1cccnc1)C1CC(c2ccc(Cl)c(Cl)c2)=NO1` (configuration not stated)?
HT1080 IDH1KD tx: -29.6%; IL1B secr inh: 33.7; TDP1 cell noCPT: 20.6µM*; TDP1 cell CPT: inconclusive; HT1080NT lethal: -23.8%

Results for Cc1cccc(C)c1NC(=O)CN1CCN(C(=O)CNC(=O)c2ccc(-c3ccccc3)cc2)CC1 ?
HT1080 IDH1KD tx: inconclusive; IL1B secr inh: 29.2; TDP1 cell noCPT: 16.4µM*; TDP1 cell CPT: inconclusive; HT1080NT lethal: 1.7%

Results for CCc1nc2c(OCc3ccc(C(F)(F)F)cc3)cccn2c1N(C)C(=O)c1ccc(OC)cc1 ?
HT1080 IDH1KD tx: inconclusive; IL1B secr inh: -80.6*; TDP1 cell noCPT: 13µM*; TDP1 cell CPT: 10.3µM*; HT1080NT lethal: inconclusive

How did CCN1CCN(Cc2ccc(NC(=O)c3ccc(C)c(NC(=O)c4csc(-c5ccncc5)n4)c3)cc2C(F)(F)F)CC1 do in these assays?
HT1080 IDH1KD tx: inconclusive; IL1B secr inh: 0.0; TDP1 cell noCPT: 23.1µM*; TDP1 cell CPT: 16.4µM*; HT1080NT lethal: inconclusive

Results for CCCCN(CCCC)CCCN1CC(=O)N2[C@@H](Cc3c([nH]c4ccccc34)C2(C)C)C1=O ?
HT1080 IDH1KD tx: 2.0%; IL1B secr inh: -73.5*; TDP1 cell noCPT: -14.5%; TDP1 cell CPT: inconclusive; HT1080NT lethal: 5.2%

Assay outcomes deposited in PubChem by National Center for Advancing Translational Sciences (NCATS).
